# Results: the supplement of paper PMC9135407
# Structures can show the parent of a compound that is named as a salt.
# Test system: primary human hepatic stellate cells (donor 1)
# Experiment: ACTA2 mRNA fold change vs DMSO (normalised to PSMB2); higher = more ACTA2 expression
# Details: 48 h
# Description: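 Secondary qRT-PCR screen in primary human HSCs (donor 1), 384-well plates, with compounds dispensed in quadruplicate and incubated for 48 h. Cells-to-CT lysates were used for multiplexed TaqMan qPCR of ACTA2 or COL1A1 with PSMB2 as reference. Fold changes versus DMSO come from a linear model (Ct_gene ~ Ct_PSMB2 + plate + chemical). A hit is defined as COL1A1 and ACTA2 FC <0.5 (FDR <0.05) with PSMB2 between 0.2 and 2.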
row,Structure (SMILES),ACTA2 mRNA fold change
1,Cc1ccc(S(=O)(=O)/C=C/C#N)cc1 (33.3333 µM),0.24
2,COC(=O)N[C@H](C(=O)N1CCC[C@H]1c1ncc(-c2ccc(-c3ccc(-c4cnc([C@@H]5CCCN5C(=O)[C@@H](NC(=O)OC)C(C)C)[nH]4)cc3)cc2)[nH]1)C(C)C (33.3333 µM),0.0331
3,Cn1cc(C2=C(c3ccc(Cl)cc3Cl)C(=O)NC2=O)c2ccccc21 (33.3333 µM),0.332
4,CC1(C)CC(=O)c2c(C(F)(F)F)nn(-c3ccc(C(N)=O)c(N[C@H]4CC[C@H](OC(=O)CN)CC4)c3)c2C1 (33.3333 µM),0.967
5,CC(C)NCCCn1c(Sc2cc3c(cc2I)OCO3)nc2c(N)ncnc21 (33.3333 µM),1.26
6,OCCN1CCN(CCCN2c3ccccc3Sc3ccc(C(F)(F)F)cc32)CC1 (33.3333 µM),0.0188
7,"Cc1ccc(NC(=O)c2ccc(CN3CCN(C)CC3)cc2)cc1Nc1nc(-c2cccnc2)cs1 [Masitinib (AB1010, Masivet)] (6.66667 µM)",0.706
8,C[C@@H]1CN(CCCn2c3ccccc3c3ccccc32)C[C@H](C)N1 [Rimcazole dihydrochloride] (33.3333 µM),0.0478
9,COc1ccccc1OCCNCC(O)COc1cccc2[nH]c3ccccc3c12 (stereo not given) [Carvedilol] (33.3333 µM),0.0773
10,O=C(O[C@H]1CN2CCC1CC2)N1CCc2ccccc2[C@@H]1c1ccccc1 [Solifenacin succinate] (33.3333 µM),0.257
11,CN1CCC(Nc2ncc3ncnc(Nc4ccc(F)c(Cl)c4)c3n2)CC1 [BIBX 1382 dihydrochloride] (33.3333 µM),0.00877
12,Cc1cnc(-c2cnc(NCCNc3ccc(C#N)cn3)nc2-c2ccc(Cl)cc2Cl)[nH]1 (33.3333 µM),0.259
13,CNCc1ccc(C)c(NC(=O)c2ccc(Nc3nc(-c4ccccc4)c4ccccc4n3)cc2)c1 (33.3333 µM),0.0244
14,"NC(N)=NC(=O)c1nc(Cl)c(N2CCCCCC2)nc1N [5-(N,N-hexamethylene)amiloride] (33.3333 µM)",0.0262
15,N=C(N)SCCc1ccc(OCc2ccc([N+](=O)[O-])cc2)cc1 [KB-R7943 mesylate] (33.3333 µM),0.0804
16,CSc1ccc2c(c1)C(N1CCN(C)CC1)Cc1ccccc1S2 (stereo not given) [Methiothepin maleate] (33.3333 µM),0.00993
17,CN1CCCN(C(c2ccccc2)c2ccc(Cl)cc2)CC1 (stereo not given) [Homochlorcyclizine dihydrochloride] (33.3333 µM),0.0102
18,CN1CCC(NC(=O)c2cc(-c3c(O)cc(O)cc3Oc3ccc([N+](=O)[O-])cc3)on2)CC1 (33.3333 µM),1.25
19,CC(C)c1cc(-c2n[nH]c(=O)n2-c2ccc3c(ccn3C)c2)c(O)cc1O [Ganetespib (STA-9090)] (33.3333 µM),0.605
20,O=C1Nc2ccccc2/C1=C1/Nc2ccccc2C1=O [Indirubin] (63.5333 µM),1.06

row,Structure (SMILES),ACTA2 mRNA fold change
1,CCOC(=O)C1=C(COCCN)NC(C)=C(C(=O)OC)C1c1ccccc1Cl (stereo not given) (33.3333 µM),0.084
2,CC(C)(C)c1cc(NC(=O)Nc2ccc(-c3cn4c(n3)sc3cc(OCCN5CCOCC5)ccc34)cc2)no1 [Quizartinib  (AC220)] (11.1 µM),0.258
3,Cn1cc(CNCC2CCN(c3ncc(C(=O)NO)cn3)CC2)c2ccccc21 [Quisinostat] (33.3333 µM),0.00604
4,Clc1ccc(C2(c3ccc(-c4cn[nH]c4)cc3)CCNCC2)cc1 (33.3333 µM),0.0459
5,"O=S(=O)(NCCNC/C=C/c1ccc(Br)cc1)c1cccc2cnccc12 [H-89, Dihydrochloride] (11.1 µM)",1.09
6,CC[C@]1(O)C[C@@H]2CN(CCc3c([nH]c4ccccc34)[C@@](C(=O)OC)(c3cc4c(cc3OC)N(C)[C@H]3[C@@](O)(C(=O)OC)[C@H](OC(C)=O)[C@]5(CC)C=CCN6CC[C@]43[C@@H]65)C2)C1 [Vinblastine sulfate] (33.3333 µM),0.02
7,CNCc1ccc(-c2cc(-c3nc(-c4ccc(S(=O)(=O)C(C)C)cc4)cnc3N)on2)cc1 (11.1 µM),0.0206
8,CN(C)CCC(c1ccc(Br)cc1)c1ccccn1 (stereo not given) [Brompheniramine maleate] (33.3333 µM),1.25
9,Cc1cc(Nc2cc(N3CCN(C)CC3)nc(/C=C/c3ccccc3)n2)n[nH]1 (11.1 µM),0.703
10,CNCCCC12CCC(c3ccccc31)c1ccccc12 [Maprotiline hydrochloride] (33.3333 µM),0.0243
11,COC(=O)C[C@](O)(CCCC(C)(C)O)C(=O)O[C@@H]1C(OC)=C[C@]23CCCN2CCc2cc4c(cc2[C@H]13)OCO4 [Homoharringtonine] (33.3333 µM),0.0673
12,NC1(c2ccc(-c3nc4ccn5c(=O)[nH]nc5c4cc3-c3ccccc3)cc2)CCC1 (11.1 µM),0.33
13,CN(C)C/C=C(/c1ccc(Br)cc1)c1cccnc1 [Zimelidine dihydrochloride] (11.1 µM),0.452
14,CNCCC(Oc1ccc(C(F)(F)F)cc1)c1ccccc1 (stereo not given) [Fluoxetine hydrochloride] (33.3333 µM),0.0314
15,c1cc(OCCN2CCCCC2)cc(-c2n[nH]c3ccc(-c4nnc[nH]4)cc23)c1 (33.3333 µM),0.0437
16,CCN1CCC(n2cc(CNc3cc(Cl)c4ncc(C#N)c(Nc5ccc(F)c(Cl)c5)c4c3)nn2)CC1 (33.3333 µM),0.0712
17,CCc1cc2c(cc1CC)CC(NC[C@H](O)c1ccc(O)c3[nH]c(=O)ccc13)C2 [Indacaterol Maleate] (33.3333 µM),0.0334
18,CC[C@@H]1C(=O)N(C)c2cnc(Nc3ccc(C(=O)NC4CCN(C)CC4)cc3OC)nc2N1C1CCCC1 (33.3333 µM),0.158
19,Cc1nc(Nc2ncc(C(=O)Nc3c(C)cccc3Cl)s2)cc(N2CCN(CCO)CC2)n1 (33.3333 µM),0.192
20,CN1CCN2c3ccccc3Cc3ccccc3C2C1 (stereo not given) [Mianserin hcl] (25.2333 µM),0.899
